Measurements from the supplement of paper PMC12669032.
Unmarked numbers belong to inactive results.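 Rule for the calls: active = AUC reduced over 20% with Padj below 0.05 in at least 2 of 3 replicates; inactive = otherwise.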

Assays:
Assay in all cases: growth AUC relative to DMSO control (median of replicates) (fraction); higher = more growth (less inhibition), active = hit call of the paper
Conditions in all cases: 20 µM; 24 h
[1] = system: Akkermansia muciniphila
Outline: (§1)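 Gut bacterial monocultures were grown anaerobically at 37 °C in mGAM, starting at OD600 0.05, with 20 µM compound (1% DMSO) in round-bottom 96-well plates under pierced gas-permeable seals. OD600 was read hourly for 24 h. Area under the growth curve (minimum OD set to 0) was normalised to the plate median of DMSO controls, or to row and column medians on the industrial chemical plate. The value is the median of three biological replicates grown on separate days.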

[2] = system: Bacteroides caccae
Outline: as §1

[3] = system: Bacteroides clarus
Outline: as §1

[4] = system: Bacteroides dorei
Outline: as §1

[5] = system: Bacteroides stercoris
Outline: as §1

[6] = system: Bacteroides thetaiotaomicron
Outline: as §1

[7] = system: Bacteroides uniformis
Outline: as §1

[8] = system: Bifidobacterium longum subsp. longum
Outline: as §1

[9] = system: Clostridium difficile
Outline: as §1

[10] = system: Collinsella aerofaciens
Outline: as §1

SMILES	growth AUC [1]	growth AUC [2]	growth AUC [3]	growth AUC [4]	growth AUC [5]	growth AUC [6]	growth AUC [7]	growth AUC [8]	growth AUC [9]	growth AUC [10]
CSc1nnc(C(C)(C)C)c(=O)n1/N=C/C(C)C	0.944	0.905	1.04	1.02	1.35	1.02	0.988	1.08	1.01	1.02
CCCCCCCCCCCC[N+](C)(C)Cc1ccc(CC)cc1.[Cl-]	0.765	0.0238 (active)	0.234 (active)	0.92	0.00577 (active)	0.00582 (active)	0.0211 (active)	0.665 (active)	0.73	0.502 (active)
COC(=O)c1cccc(C)c1S(=O)(=O)NC(=O)Nc1nc(OCC(F)(F)F)nc(N(C)C)n1	0.973	0.963	0.995	1.01	1.01	0.985	0.981	0.992	0.987	1.01
CC(C)c1nn(C(=O)NC(C)(C)C)c(=O)n1N	0.95	1.04	0.976	1.02	1.08	0.976	1	0.999	1	1.05
CCOC(=O)C1=NOC(c2ccccc2)(c2ccccc2)C1	0.86	1.03	0.971	0.995	0.979	0.926	0.932	0.966	0.974	0.993
O=C=NC1CCC(CC2CCC(N=C=O)CC2)CC1 (stereo not given)	1.05	0.986	1.03	0.939	1.03	0.995	0.996	1.05	1.01	1.02
CNC(=O)/C(=N/OC)c1ccccc1CO/N=C(C)/C(=N/OC)C(/C)=N/OC	0.957	0.983	0.98	1	0.991	0.976	0.976	0.989	0.979	1.03
COc1c(Cl)ccc(Cl)c1C(=O)O	0.878	0.997	0.975	1.01	0.961	1	0.947	0.926	1.01	1.04
NC(=O)c1c(Cl)cccc1Cl	0.966	0.94	1	1.01	1.06	0.998	0.978	1	0.98	0.974
CCN(CC)C(=O)SCc1ccccc1Cl	0.931	1.02	0.985	1	1.01	0.983	0.957	0.965	0.996	1.01
O=C(O)COc1cccc(Cl)c1Cl	0.919	0.947	0.971	0.962	1.02	0.993	0.997	0.989	1	0.992
O=[N+]([O-])c1ccc2c(c1)Cc1ccccc1-2	0.896	0.995	1.01	0.991	0.981	0.985	1	1.06	0.992	1
CC(C)CNC(=O)N1CCNC1=O	1.09	0.975	1.02	0.96	1.18	1.02	1.02	1.04	1.04	1.08
COc1cc(OC)nc(NC(=O)NS(=O)(=O)c2c(-c3nnn(C)n3)cnn2C)n1	1.13	0.99	1	0.94	1.08	1.01	1	1.01	0.961	0.978
COC1CCC2(CC1)NC(=O)C(O)(c1cc(C)ccc1C)C2=O (stereo not given)	1	0.984	1.02	1.03	1.15	1.01	1.02	1.05	1.02	0.981
CCNc1nc(NC(C)CC)nc(OC)n1 (stereo not given)	1.08	1.02	1	1.02	1.29	0.977	0.979	0.986	1.03	1.13
ClC(COCC(Cl)C(Cl)(Cl)Cl)C(Cl)(Cl)Cl (stereo not given)	0.875	0.969	0.942	1.01	0.952	0.91	0.918	0.967	1.02	1.05
CC(C)COC(=O)COc1cc(Cl)c(Cl)cc1Cl	0.952	0.864	0.993	0.971	1.15	0.978	1.01	1.03	1	0.91
C#CCN(C)c1c(C#N)cnn1-c1nn2c(c1Cl)CCCC2	0.903	0.935	0.931	0.987	0.851	0.933	0.914	0.995	1	1.02
COC1CCC2(CC1)NC(=O)C(c1cc(C)ccc1C)=C2O (stereo not given)	0.863	0.974	1.05	1.02	1.12	1.01	1.01	1.09	1.02	1.05
FC(F)(F)C(=NOCC1OCCO1)c1ccc(Cl)cc1	1.16	0.948	1.05	0.969	1.34	0.991	0.941	0.988	0.904	0.976
CSc1nc(NC2CC2)nc(NC(C)(C)C)n1	0.845	1.03	0.988	1.03	0.871	0.895	1	1.04	1.04	1.06
Cc1nn(C)c(Oc2ccccc2)c1/C=N/OCc1ccc(C(=O)OC(C)(C)C)cc1	1.04	1.01	1.03	0.974	0.961	0.982	0.969	0.944	1.02	0.963
Nc1ccc(S(=O)(=O)Nc2nccs2)cc1	0.9	1.03	0.992	0.943	0.985	0.978	1.02	0.998	0.98	0.978
Cc1cccc(C)c1N(CCSCC(O)C(=O)[O-])C(=O)CO.[Na+] (stereo not given)	1.15	0.993	1.02	0.907	1.01	0.98	1.01	1.05	0.992	0.913
COc1cccc(N(C)C(=S)Oc2cccc(C(C)(C)C)c2)n1	0.871	0.93	0.921	1.06	0.839	1.01	1.01	0.895	1.09	0.97
CC(C)(CO)C(O)(CCc1ccc(Cl)cc1)Cn1cncn1 (stereo not given)	1.01	0.955	0.998	0.967	1.01	0.969	0.994	0.967	0.991	0.991
CCCCOC(=O)C(C)Oc1ccc(Oc2ccc(C(F)(F)F)cn2)cc1 (stereo not given)	1.13	1.01	0.977	0.951	1.08	0.959	0.891	0.681 (active)	1.01	0.963
CP(=O)(O)CCC(=O)O	0.928	0.975	0.956	1.01	1.01	1.03	0.967	1.03	1.04	1
